# Laboratory results taken from PubChem BioAssay AID624405 (Broad Institute, 2012).
# The campaign covered roughly 1,900 compounds. About 250 (13%) were called active. Another 4% or so got no clear call; they are omitted. Only a sample is shown. Entries with a potency or affinity are not part of this list. A number with no mark means an inactive call.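 The calls were made as follows: active = fitted curve reaches 40% rescue activity at or below the top valid dose, in every test run; inconclusive = test runs disagree, some active and some inactive; inactive = every run misses the threshold or moves the wrong way.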
# Experiment: suppressors of statin myotoxicity in myotubes, dose response, cell-based, C2C12 myotubes, ATP luminescence, cherry pick (AID 624405);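 also: myotubes are challenged with simvastatin at 10 µM to lower ATP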
# Settings: C2C12 myotubes + simvastatin, 48 h, scaled: DMSO wells 0, geranylgeraniol wells 100; series mostly up to 19.5 µM; rescue activity (ATP increase): at the top concentration
row,Structure (SMILES),rescue activity (ATP increase) [%]
1,C[C@@H]1CCCCO[C@@H](CN(C)C(=O)Nc2cccc3ccccc23)[C@H](C)CN([C@@H](C)CO)C(=O)c2cc(NS(=O)(=O)c3ccc(Cl)cc3)ccc2O1,8.11
2,CCC/C(=C1/c2ccccc2C(=O)N1c1ccccc1)c1ccc2c(c1)OCCO2,10.9
3,C[C@H](CO)N1C[C@H](C)[C@@H](CN(C)Cc2ccccc2F)Oc2ncc(C3=CCCCC3)cc2C1=O,-21.6
4,C[C@@H]1CN([C@H](C)CO)C(=O)Cc2cc(NC(=O)Cc3cn(C)c4ccccc34)ccc2O[C@H]1CN(C)Cc1ccc(-c2ccccc2)cc1,9.45
5,COc1ccccc1CNc1ncnc2c1nnn2Cc1ccccc1,7.95
6,COc1ccc(CNc2ncnc3cc(OC)c(OC)cc23)cc1,-9.96
7,CC(c1ccco1)N(C(=O)Nc1ccc(Cl)cc1)c1ccccn1 (configuration not stated),-25.4
8,COc1ccccc1-c1nnc(SCC(=O)N2CC(C)CC(C)C2)o1 (configuration not stated),20
9,COc1ccc(-n2nnnc2SCC(=O)N2CCCc3ccccc32)cc1OC,29
10,CNC[C@@H]1Oc2ccc(NC(=O)Nc3ccc(C(F)(F)F)cc3)cc2CC(=O)N([C@@H](C)CO)C[C@@H]1C,-3.3
11,CCOc1cc(CNCc2ccncc2)cc(Br)c1OCc1ccccc1F,-28
12,COc1ccc2c(c1)c(C(=O)OCCN(C)C)c(C)n2C,37.3
13,O=C(COc1ccccc1)Nc1ccc(S(=O)(=O)N2CCCC2)cc1,-27.4
14,Cc1c(C(=O)N2CCOCC2)oc2ccc(S(=O)(=O)N3CCCC3)cc12,1.94
15,C[C@H]1CCCCO[C@@H](CN(C)C(=O)Nc2cccc3ccccc23)[C@@H](C)CN([C@@H](C)CO)C(=O)c2cc(NS(=O)(=O)c3ccc(Cl)cc3)ccc2O1,27.8
16,C[C@@H]1CN([C@H](C)CO)C(=O)c2cc(C3=CCCCC3)cnc2O[C@@H]1CN(C)Cc1ccccc1F,9.58
17,Cc1noc(C)c1NC(=O)Nc1ccc2c(c1)C(=O)N([C@@H](C)CO)C[C@@H](C)[C@H](CN(C)S(=O)(=O)c1c(C)noc1C)OCCCC[C@@H](C)O2,-8.13
18,Nc1nnnn1NCc1cccc(OCc2ccccc2)c1,45.5
19,COc1cc(CCC(=O)OCc2nnc(-c3ccccc3)o2)cc(OC)c1OC,71.2
20,Cc1ccc(N2C(N)=NC(N)=NC2(C)C)c(C)c1,-3.46
21,CCOC(=O)N1CCN(C(=O)c2ccc3c(=O)n(CCc4ccccc4)c(=O)[nH]c3c2)CC1,3.38

row,Structure (SMILES),rescue activity (ATP increase) [%]
1,CN1C(=O)c2cc(NS(=O)(=O)c3ccc(Cl)cc3)ccc2OC[C@@H]2O[C@@H](CC(=O)N3CCc4ccccc4C3)CC[C@H]21,24.8
2,COc1cccc(C(=O)CN2C3=NCCCN3c3ccccc32)c1,-55.7
3,CCCCN1C(=O)NC(NC(C)=O)(C(F)(F)F)C1=O (configuration not stated),20.1
4,Cc1cccc(N=c2oc3cc(O)ccc3cc2C(N)=O)c1,0.245
5,O=c1c2ccccc2n(Cc2ccc(F)cc2)c(=O)n1C1CCCC1,-1.96
6,O=C(Cn1ncc2c3ccccc3n(Cc3cccc(Cl)c3)c2c1=O)NCC1CCCO1 (configuration not stated),21.1
7,N#Cc1cc(-c2ccccc2)nnc1Sc1ccc(Cl)cc1,-22
8,COc1ccc(CN(Cc2cccn2C)C(=O)c2cc3cc(OC)ccc3[nH]2)cc1,11.4
9,Cn1c(-c2ccc(F)cc2)cnc1NCc1ccc(F)cc1,-41.3
10,COc1cc(NC(=O)c2cccs2)c(C(=O)OCC(=O)NCc2ccco2)cc1OC,-6.19
11,Cc1ccc(CNC(=O)CNS(=O)(=O)c2cccc3nsnc23)cc1,-8.33
12,COc1ccc(S(=O)(=O)Nc2ccc3c(c2)C(=O)N([C@H](C)CO)C[C@@H](C)[C@H](CN(C)S(=O)(=O)c2ccc(F)cc2)OCCCC[C@H](C)O3)cc1,11.2
13,CNC[C@@H]1Oc2ccc(NS(=O)(=O)c3c(C)noc3C)cc2C(=O)N([C@@H](C)CO)C[C@@H]1C,26.8
14,Cc1nc(CSc2ccc(Cl)cc2)cc(N2CC(C)OC(C)C2)n1 (configuration not stated),-17.7
15,CC1CC(C)CN(CCCNC(=O)c2ccc3c(c2)NC(=O)C(N2CCCCC2)S3)C1 (configuration not stated),-22.8
16,O=C(Nc1cccc(C(F)(F)F)c1)c1cc(-c2cccs2)on1,-19.6
17,O=C(Nc1cc(Br)ccc1O)c1cc(-c2cccs2)on1,-16.9
18,CC(=O)c1cccc(NC(=O)c2cc(-c3cccs3)on2)c1,39.1
19,Cc1ccc(NC(=O)c2cc(-c3cccs3)on2)cc1,-5.35
20,CCN(CCCNC(=O)C1CCC(=O)N1C(C)C)c1cccc(C)c1 (configuration not stated),26.9
21,Cc1noc(C)c1S(=O)(=O)Nc1ccc2c(c1)C(=O)N([C@@H](C)CO)C[C@H](C)[C@H](CN(C)Cc1ccc3c(c1)OCO3)O2,-0.012
